From PubChem BioAssay (NCATS) come the findings set out here.

In one experiment the test system is HEK293. The experiment can be described thus: Cytotoxic Profiling of Annotated Libraries Using Quantitative High-Throughput Screening (AID 1296008). On max response: on the % scale 0 is the no-effect control and ±100 the full control effect. The following applies: Five cell lines viability, CellTiter-Glo ATP luminescence, 48-72 h; max response: stronger effect = lower value. A digest of the protocol: (§1)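 Cytotoxicity was measured as CellTiter-Glo ATP luminescence, read after 10 min at room temperature. Compound treatment of the cells lasted 48 or 72 hr at 37 degrees Celsius in a qHTS format.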
A general note: In ATP-based viability assays light output follows the ATP content of the culture.

In the next experiment the test system is CRL-7250. The description is as above. The conditions noted are these: Five cell lines viability, CellTiter-Glo ATP luminescence, 48-72 h; max response: stronger effect = lower value. In outline:
as §1

In the next experiment the test system is GB4. The experiment can be described thus: qHTS profiling for inhibitors of Plasmodium falciparum proliferation (AID 504749). The following applies: P. falciparum in erythrocytes, SYBR Green DNA, 72 h; series mostly up to 28.7 µM. In outline: (§2)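 Three-day growth assay of blood-stage parasites in erythrocytes (0.3% parasitemia, 2.5% hematocrit) at 37 C, 5% CO2, quantified by SYBR Green DNA staining after overnight detergent lysis.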
For orientation: Quantitative high-throughput screening tests each substance at several concentrations.

In a further experiment the test system is ICS. Described as above. The conditions noted are these: P. falciparum in erythrocytes, SYBR Green DNA, 72 h; series mostly up to 28.7 µM. In outline:
as §2

Another experiment relates to PAD. The experiment is described as above. The conditions noted are these: P. falciparum in erythrocytes, SYBR Green DNA, 72 h; series mostly up to 28.7 µM. In outline:
as §2

The next experiment has as its system PC15. The experiment is described as above. The conditions noted are these: P. falciparum in erythrocytes, SYBR Green DNA, 72 h; series mostly up to 28.7 µM. In outline:
as §2

The next experiment has as its system PC26. The description is as above. The conditions noted are these: P. falciparum in erythrocytes, SYBR Green DNA, 72 h; series mostly up to 28.7 µM. A digest of the protocol: as §2
The test system of another experiment is PC49. The experiment is described as above. The conditions noted are these: P. falciparum in erythrocytes, SYBR Green DNA, 72 h; series mostly up to 28.7 µM. In outline:
as §2

A further experiment relates to TAB165. The experiment is described as above. The conditions noted are these: P. falciparum in erythrocytes, SYBR Green DNA, 72 h; series mostly up to 28.7 µM. A digest of the protocol: as §2
For the next experiment, the system named is W2. Described as above. The following applies: P. falciparum in erythrocytes, SYBR Green DNA, 72 h; series mostly up to 28.7 µM. In outline:
as §2

A further experiment has as its system ECU. The description is as above. The conditions noted are these: P. falciparum in erythrocytes, SYBR Green DNA, 72 h; series mostly up to 28.7 µM. A digest of the protocol:
as §2

A further experiment deals with FAB9. Described as above. The conditions noted are these: P. falciparum in erythrocytes, SYBR Green DNA, 72 h; series mostly up to 28.7 µM. A digest of the protocol: as §2
A further experiment relates to HB3. The experiment is described as above. The conditions noted are these: P. falciparum in erythrocytes, SYBR Green DNA, 72 h; series mostly up to 28.7 µM. In outline: as §2
The subject of the next experiment is JCK. The experiment is described as above. The following applies: P. falciparum in erythrocytes, SYBR Green DNA, 72 h; series mostly up to 28.7 µM. In outline:
as §2

A further experiment relates to N140. Described as above. The following applies: P. falciparum in erythrocytes, SYBR Green DNA, 72 h; series mostly up to 28.7 µM. In outline:
as §2

In another experiment the test system is P93_24. The description is as above. The conditions noted are these: P. falciparum in erythrocytes, SYBR Green DNA, 72 h; series mostly up to 28.7 µM. A digest of the protocol:
as §2

The test system of a further experiment is P94_40. Described as above. The conditions noted are these: P. falciparum in erythrocytes, SYBR Green DNA, 72 h; series mostly up to 28.7 µM. A digest of the protocol: as §2
The next experiment has as its system SC27B. The description is as above. The following applies: P. falciparum in erythrocytes, SYBR Green DNA, 72 h; series mostly up to 28.7 µM. A digest of the protocol:
as §2

The test system of the next experiment is TAB109. Described as above. The conditions noted are these: P. falciparum in erythrocytes, SYBR Green DNA, 72 h; series mostly up to 28.7 µM. A digest of the protocol: as §2
The subject of the next experiment is TAB113. The experiment is described as above. The following applies: P. falciparum in erythrocytes, SYBR Green DNA, 72 h; series mostly up to 28.7 µM. A digest of the protocol:
as §2

Structures are written as SMILES. Results filed as inconclusive are left out. Unmarked numbers belong to inactive results. Calls of active or inactive are those of the source. The call rests on the fitted dose curve; in most records, active means well fitted inhibition curve with a large enough effect; inconclusive means small, poorly fitted or top-dose-only effect; inactive means flat fitted curve, though single readings scatter.
Further: nearly all actives have a fitted effect of over 60% in size.
Potency means the concentration at half of the fitted maximal effect.

For the compound `O=C1Nc2cc(Cl)ccc2Oc2ccccc21`, the outcome with HEK293 was inactive.
Still for that read-out and setting: next, `COc1cc2c(cc1OC)CN(C(=O)[C@H](C)N[C@@H](CCc1ccccc1)C(=O)O)[C@H](C(=O)O)C2`: “inactive”.
For the compound `COc1ccc2nc(SCc3ncc(C)c(OC)c3C)[nH]c2c1`, the max response in the experiment with HEK293 was -3.1%.
On to `OC[C@]1(O)OC[C@@H](O)[C@H](O)[C@@H]1O`, for which the max response in the experiment with CRL-7250 was -7.2%. Also, the compound was classed as inactive in the experiment on HEK293.
For `CC(C)=CCC/C(C)=C/CC/C(C)=C/C(=O)OCC(=O)[C@@]1(O)CC[C@H]2[C@@H]3CCC4=CC(=O)C=C[C@]4(C)[C@H]3[C@@H](O)C[C@@]21C`, the Potency in the experiment with HEK293 was 10.6 µM (active).
Turning to `Cc1ncc([N+](=O)[O-])n1C`, the call with HEK293 was inactive.
As to `O=[N+]([O-])c1ccc(O)c2ncccc12`, the Potency was 15.1 µM (active) in the experiment on GB4; 12.6 µM (active) in the experiment with ICS; 14.1 µM (active) in the experiment on TAB165; 10.7 µM (active) with W2; 8.41 µM (active) with HEK293. The Potency entry in the experiment on PAD, in the experiment with PC15, in the experiment on PC26 and with PC49 was “inactive” each time.
For the compound `Nc1ncnc2nc[nH]c12`, the Potency entry in the experiment with ECU, in the experiment with FAB9, in the experiment on GB4, in the experiment on HB3, in the experiment on ICS and in the experiment on JCK was “inactive” throughout. Also, the Potency entry in the experiment on N140, with P93_24, with P94_40, in the experiment on PAD, in the experiment on PC15 and in the experiment with PC26 was “inactive” in each case. In addition, the Potency entry with PC49, in the experiment with SC27B, with TAB109, in the experiment on TAB113, in the experiment on TAB165 and in the experiment on W2 was “inactive” throughout.
Take `OCc1c[nH]c2ccccc12`: the Potency in the experiment on HEK293 was 21.7 µM (active).
`CCCCCCCCCCCCCCCC[n+]1ccccc1`: the Potency in the experiment on ECU was 7.08 µM (active); in the experiment with GB4, 3.38 µM (active); in the experiment with ICS it was 2.51 µM (active); in the experiment with N140 it was 8.91 µM (active); with P93_24 it was 7.94 µM (active); in the experiment on P94_40, 8.91 µM (active). In addition, the Potency was 12.6 µM (active) in the experiment with PAD; 10 µM (active) in the experiment with PC15; 12 µM (active) in the experiment with PC26; 10 µM (active) in the experiment on SC27B; 8.91 µM (active) with TAB109; 5.01 µM (active) with TAB113. Besides, the results for the Potency in the experiment with TAB165, in the experiment with W2 and in the experiment on CRL-7250 were 4.47 µM (active), 1.51 µM (active) and 1.5 µM (active), respectively.
Consider `Nc1c2ccccc2nc2ccccc12`, for which the Potency in the experiment with ECU is 10 µM (active); in the experiment with GB4, 10.7 µM (active); in the experiment with ICS it was 7.94 µM (active); with N140, 5.01 µM (active); in the experiment on P93_24, 7.08 µM (active); in the experiment on P94_40 it was 5.62 µM (active). Also, the Potency was 7.94 µM (active) in the experiment on PAD; 11.2 µM (active) in the experiment with PC15; 15.1 µM (active) in the experiment on PC26; 10 µM (active) in the experiment on SC27B; 7.08 µM (active) in the experiment on TAB109; 10 µM (active) with TAB113. In addition, the Potency in the experiment on TAB165 was 8.91 µM (active); with W2, 8.49 µM (active); with CRL-7250, 8.41 µM (active); in the experiment with HEK293, 5.96 µM (active).
For the compound `Cc1cc(C(C)(C)C)c(O)c(C(C)(C)C)c1`, the max response with HEK293 is -3.94%.
`CCOC(=O)C1=C(C)NC(C)=C(C(=O)OCC)C1c1ccccc1/C=C/C(=O)OC(C)(C)C`: the Potency in the experiment with HEK293 is 7.5 µM (active).
As for `N#CSCC(=O)O`, the max response with HEK293 was 0.303%.
On the same count and under the same terms, next, `OCCOCCN1CCN(C(c2ccccc2)c2ccc(Cl)cc2)CC1` (stereo not drawn): -4.98%.
Still for that read-out and setting: next, `Oc1cccc2[nH]ccc12`: 2.46%; `O=C(Nc1ccc(Cl)cc1)Nc1ccc(Cl)c(C(F)(F)F)c1`: -107%.
In the case of `Nc1cccc2c(N)cccc12`, the Potency in the experiment on HEK293 was 34.4 µM (active).
Same read-out and setting: for `CC(C(O)c1ccccc1)N(C)CCOC(c1ccccc1)c1ccccc1` (stereo not drawn) the value was 13 µM (active); for `CCOC(=O)Cn1cccc1-c1nc(-c2ccc(OC)cc2)c(-c2ccc(OC)cc2)s1`, 8.2 µM (active); for `OC1(c2ccc(Cl)c(C(F)(F)F)c2)CCN(CCCC(c2ccc(F)cc2)c2ccc(F)cc2)CC1`, 8.41 µM (active).
On to `CN1CCCN(C(c2ccccc2)c2ccc(Cl)cc2)CC1` (stereo not drawn), for which the Potency is 13.5 µM (active) in the experiment on GB4; 8.91 µM (active) with ICS; 10 µM (active) in the experiment with N140; 7.08 µM (active) in the experiment with P93_24; 5.62 µM (active) in the experiment on PAD; 5.01 µM (active) with PC49. Further, the Potency was 7.94 µM (active) in the experiment on TAB165 and 1.2 µM (active) with W2.
As to `CCNC(=O)NCCCOc1cccc(CN2CCCCC2)c1`, the max response with CRL-7250 was -12.2%; in the experiment on HEK293, -59.3%.
As to `CC(NCCC(c1ccccc1)c1ccccc1)c1ccccc1` (stereo not drawn), the Potency was 7.94 µM (active) in the experiment with ECU; 15.1 µM (active) in the experiment on GB4; 10 µM (active) in the experiment on HB3; 2.24 µM (active) in the experiment with ICS; 11.2 µM (active) with N140; 12.6 µM (active) in the experiment on P93_24. Besides, the Potency was 11.2 µM (active) in the experiment with P94_40; 12.6 µM (active) in the experiment on PAD; 11.2 µM (active) with PC15; 8.49 µM (active) with PC26; 5.01 µM (active) in the experiment on PC49; 11.2 µM (active) in the experiment with SC27B. Also, the Potency with TAB109 is 12.6 µM (active); with TAB165 it was 11.2 µM (active); with W2 it was 4.26 µM (active).
In the case of `Cc1nc(N)nc(N)c1-c1ccc(Cl)c(Cl)c1`, the Potency in the experiment on HEK293 is 1.06 µM (active).
On to `CC(=O)O[C@@H]1C(=O)O[C@@H]2[C@H]1OC(=O)[C@@H]2OC(C)=O`, for which the max response in the experiment on HEK293 was -3.32%.
